Here are results for 27 compounds from PubChem BioAssay (NCATS).

Assay [1] in a line: Viability qHTS for spleen associated tyrosine kinase inhibitor (SYKi) naive MV4-11 cells (AID 1963823). Further: nearly all actives have a fitted effect of over 40% in size. The settings on record: MV4-11 AML viability, CellTiter-Glo luminescence, 72 h; series mostly up to 45 µM. The method in brief:
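SYKi-naive MV4-11 AML cells, 500 per well, were exposed to library compounds for 72 hr at 37 C, 5% CO2. Viability was then read by CellTiter-Glo luminescence after 10 min at room temperature.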
Background: In qHTS, concentration-response curves come from the screen itself.

Assay [2] in a line: Viability qHTS for spleen associated tyrosine kinase inhibitor (SYKi) drug resistant MV4-11 cells (AID 1963824). Further: nearly all actives have a fitted effect of over 35% in size. As to conditions: SYKi-resistant MV4-11 viability, CellTiter-Glo, 72 h; series mostly up to 45 µM. The method in brief: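 CellTiter-Glo luminescence, read 10 min after reagent addition, reports viability after a 72 hr compound exposure. Cells are an MV4-11 line made resistant to SYK inhibition, seeded at 500 per well onto compound-containing plates.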

Values joined by “and” are separate entries in the source; they are usually repeats but may differ in a detail not shown here. Equal values may be shown once. Results filed as inconclusive are left out. A number with no mark means an inactive call. Active and inactive are the calls of the source. The call rests on the fitted dose curve; in most records, active means well fitted cell-killing curve with a large enough effect; inconclusive means small, poorly fitted or top-dose-only effect, or effect the other way; inactive means no such curve, though single readings can be large or run the other way.
Potency means the concentration at half of the fitted maximal effect.

Take `CC(C)=C1CC[C@]23CO[C@H](C2)[C@@](O)(C(=O)O)CCC13` (stereo not given in full): the Potency entry in assay [1] is “inactive”.

As to `Clc1ccc([C@]23CNC[C@H]2C3)cc1Cl`, the Potency entry in assay [1] and in assay [2] was “inactive” throughout.

Take `COc1cccc(NCC(F)Cn2c3ccc(Br)cc3c3cc(Br)ccc32)c1` (stereo not given): the Potency in assay [1] and in assay [2] was 2.06 µM (active) in each case. On to `COC(=O)[C@@]12C(=O)C(C)C(=O)[C@]1(C)C(C)=C[C@H]1[C@]3(C=O)CC[C@H](OC(C)=O)C(C)(C)[C@H]3CC[C@@]12C` (stereo not given in full), for which the Potency entry in assay [1] was “inactive”.

As to `C[C@@H]1O[C@@H](O[C@H]2CC[C@@]3(C)C(CC[C@@H]4C3CC[C@]3(C)[C@@H](C5=CC(=O)OC5)CC[C@]43O)C2)[C@H](O[C@@H]2O[C@H](CO)[C@@H](O)[C@H](O)[C@H]2O)[C@H](O)[C@H]1O` (stereo not given in full), the Potency is 0.343 µM (active) in assay [1] and 0.172 µM (active) in assay [2]. Regarding `C=C1C2(C)CC3C(C)(O)C4=CC(=O)OC(C)(C)C4=CCC3(C)C13C(=O)OC(C)C3(O)C2=O` (stereo not given), in assay [1], the Potency entry was “inactive”. For the compound `CC1N=C(N)OC1c1ccccc1` (stereo not given), the Potency result in assay [1] and in assay [2] was “inactive” each time. Regarding `Cc1c(N2C(=O)[C@@H]3[C@H](O)CCN3C2=O)ccc(C#N)c1Cl`, the Potency entry in assay [1] and in assay [2] was “inactive” in each case. Turning to `CN1Cc2c(ccc3c2OCO3)[C@@H]2[C@H]1c1cc3c(cc1C[C@@H]2O)OCO3`, the Potency was 3.21 µM (active) in assay [1] and 2.55 µM (active) in assay [2]. The like results for `C=C(C)[C@@H]1[C@H]2OC(=O)[C@H]1[C@]1(O)C[C@H]3O[C@]34C(=O)O[C@H]2[C@]14C` were, in that order, “inactive” and “inactive”. Turning to `C[C@]12CC[C@H](O[C@@H]3O[C@H](CO)[C@@H](O)[C@H](O)[C@H]3O)CC1=CC[C@@H]1C2CC[C@]2(C)[C@@H](C3=CC(=O)OC3)CC[C@]12O` (stereo not given in full), the Potency in assay [1] is 2.73 µM (active). For `C=C1C(=O)O[C@@H]2[C@H]3C(=C)[C@@H](O)C[C@H]3C(=C)C[C@@H](O)[C@@H]12`, the Potency in assay [1] and in assay [2] was 3.66 µM (active) throughout. As to `O=C1C[C@@H]2OCC=C3CN4CC[C@]56c7ccccc7N1[C@H]5[C@H]2[C@H]3C[C@H]46`, the Potency entry in assay [1] and in assay [2] was “inactive” in each case. Consider `CCN1C[C@]2(COC(=O)c3ccccc3N3C(=O)C[C@H](C)C3=O)CC[C@H](OC)[C@@]34[C@@H]5C[C@H]6[C@H](OC)[C@@H]5[C@](O)(C[C@@H]6OC)[C@](O)([C@@H](OC)[C@H]23)[C@@H]14`, for which the Potency result in assay [1] and in assay [2] was “inactive” each time. In the case of `C1=C2CCCN[C@H]2[C@@H]2C[C@H]1[C@H]1CCCCN1C2`, the Potency entry in assay [1] and in assay [2] was “inactive” throughout. In the case of `COc1cc2c(cc1OC)[C@@]13CCN4CC5=CCO[C@H]6CC(=O)N2[C@H]1[C@H]6[C@H]5C[C@H]43`, the Potency entry in assay [1] and in assay [2] was “inactive” each time. For `COCC(C(=O)OC1CC2CCC(C1)N2C)c1ccccc1` (stereo not given), the Potency result in assay [1] and in assay [2] was “inactive” throughout. Take `C=C1C[C@@H]2[C@H](CC[C@]3(C)C(=O)CC[C@@H]23)[C@@]2(C)C=CC(=O)C=C12`: the Potency in assay [1] was 9.44 µM (active) and 14.8 µM (active); in assay [2] it was 5.96 µM (active) and 11.8 µM (active). In the case of `COC1CC(O[C@H]2CC[C@]3(C)C4CC[C@]5(C)[C@@H](C6=CC(=O)OC6)[C@@H](OC(C)=O)C[C@]5(O)C4CC[C@@H]3C2)OC(C)C1O` (stereo not given in full), the results for the Potency in assay [1] and in assay [2] were 0.252 µM (active) and 0.178 µM (active), respectively. Regarding `Cc1sc2c(c1C)C(c1ccc(Cl)cc1)=N[C@@H](CC(N)=O)c1nnc(C)n1-2`, the Potency in assay [1] is 0.0833 µM (active); in assay [2] it was 82 nM (active) and 83.3 nM (active). Turning to `Clc1ccc(N2C[C@H]3CC[C@@H](C2)N3)nn1`, the Potency result in assay [1] and in assay [2] was “inactive” throughout.

Regarding `C/C=C(\C)C(=O)OC1CC2C(CC=C3CC(OC4CC(OC)C(OC5CC(OC)C(OC6OC(C)C(OC7OC(CO)C(O)C(O)C7O)C(OC)C6O)C(C)O5)C(C)O4)CCC32C)C2(O)CCC(C(C)=O)C12C` (stereo not given), in assay [1], the viability (% of control) was 73.7% [at 9.25 µM]. Further, the viability, % of control in assay [2] is 85.3% [at 9.25 µM]. In the case of `COC1C(O)C(C)OC(OC2C(CO)O[C@@H](O[C@@H]3CC4CCC5C(CC[C@]6(C)[C@@H](C7=CC(=O)OC7)CC[C@]56O)[C@@]4(C)[C@H](OC(C)=O)C3)C(O)C2O)C1O` (stereo not given in full), the Potency in assay [1] was 2.43 µM (active); in assay [2], 1.09 µM (active). Consider `CC[C@@H](C)[C@H]1C(=O)O[C@H](C(C)C)C(=O)N(C)[C@@H]([C@@H](C)CC)C(=O)O[C@H](C(C)C)C(=O)N(C)[C@@H]([C@H](C)CC)C(=O)O[C@H](C(C)C)C(=O)N1C`, for which the results for the Potency in assay [1] and in assay [2] were 1.22 µM (active) and 1.72 µM (active), respectively. The like results for `COc1cc(C(=O)O[C@H]2[C@@H]3C=CO[C@@H](O[C@@H]4O[C@H](CO)[C@@H](O)[C@H](O)[C@H]4O)[C@@H]3[C@@]3(CO)O[C@@H]23)ccc1O` were, in that order, “inactive” and “inactive”. `CC1=CC(=O)[C@@H](O)[C@@]2(C)C1C[C@H]1OC(=O)[C@H](O)[C@@]3(O)[C@@H](C)[C@@H](O)[C@H](O)C2[C@@]13C` (stereo not given in full): the Potency in assay [1] is 2.02 µM (active); in assay [2], 1.8 µM (active). As for `CC(C)(C)c1cc(C(C)(C)C)c2c(c1)C(O)(C(F)(F)F)C(=O)O2` (stereo not given), the Potency entry in assay [1] and in assay [2] was “inactive” each time.
